# Results as given in PubChem BioAssay (NCATS).
# Results filed as inconclusive are left out. Entries that show only a call come without a potency. A number with no mark means an inactive call. The source made the active and inactive calls. Calls follow the shape of the dose curve; as a rule, active = well fitted curve in the direction sought with a large enough effect; inconclusive = small, poorly fitted or top-dose-only effect, or another doubt; inactive = no such curve, though single readings can be large; an effect the other way counts as inactive or inconclusive.
# What was measured:
# [1] = target: Rap guanine nucleotide exchange factor 3 (Homo sapiens) (UniProt O95398); test: Confirmatory qHTS for agonist of cAMP-regulated guanine nucleotide exchange factor 3 (EPAC1) (AID 1645881);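 also: EPAC1 catalysed release of BODIPY-GDP from Rap1B seen as fluorescence loss; nearly all actives have a fitted effect of over 75% in size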
# [2] = target: Rap guanine nucleotide exchange factor 4 (Homo sapiens) (UniProt Q8WZA2); test: Confirmatory qHTS for agonist of cAMP-regulated guanine nucleotide exchange factor 4 (EPAC2) (AID 1645884);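 also: nucleotide exchange releases bodipy-GDP from Rap1 and this lowers its fluorescence; nearly all actives have a fitted effect of over 65% in size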
# [3] = target: Rap guanine nucleotide exchange factor 3 (Homo sapiens) (UniProt O95398); test: Counterscreen qHTS for agonist of cAMP-regulated guanine nucleotide exchange factor 3 (EPAC1) (AID 1645889); also: nearly all actives have a fitted effect of over 40% in size
# Procedure, shortened: (§1)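 Measured: fluorescence of BODIPY-GDP bound to Rap1B, which falls as exchange proceeds. Conditions include 50 uM competing GDP, 5 and 30 min reads, and a later cAMP challenge for antagonist detection.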
# [4] = target: Rap guanine nucleotide exchange factor 4 (Homo sapiens) (UniProt Q8WZA2); test: Confirmatory qHTS for antagonist of cAMP-regulated guanine nucleotide exchange factor 4 (EPAC2) (AID 1645885); also: nearly all actives have a fitted effect of over 25% in size; also: potency is read from the fitted curve at half-maximal effect
# [5] = target: Rap guanine nucleotide exchange factor 3 (Homo sapiens) (UniProt O95398); test: Counterscreen qHTS for antagonist of cAMP-regulated guanine nucleotide exchange factor 3 (EPAC1) (AID 1645888);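 also: fluorescence loss as bound BODIPY-GDP is released from Rap1B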
# Procedure, shortened: as §1
# Rap guanine nucleotide exchange factor 3 (Homo sapiens), sequence (O95398 whole entry, looked up): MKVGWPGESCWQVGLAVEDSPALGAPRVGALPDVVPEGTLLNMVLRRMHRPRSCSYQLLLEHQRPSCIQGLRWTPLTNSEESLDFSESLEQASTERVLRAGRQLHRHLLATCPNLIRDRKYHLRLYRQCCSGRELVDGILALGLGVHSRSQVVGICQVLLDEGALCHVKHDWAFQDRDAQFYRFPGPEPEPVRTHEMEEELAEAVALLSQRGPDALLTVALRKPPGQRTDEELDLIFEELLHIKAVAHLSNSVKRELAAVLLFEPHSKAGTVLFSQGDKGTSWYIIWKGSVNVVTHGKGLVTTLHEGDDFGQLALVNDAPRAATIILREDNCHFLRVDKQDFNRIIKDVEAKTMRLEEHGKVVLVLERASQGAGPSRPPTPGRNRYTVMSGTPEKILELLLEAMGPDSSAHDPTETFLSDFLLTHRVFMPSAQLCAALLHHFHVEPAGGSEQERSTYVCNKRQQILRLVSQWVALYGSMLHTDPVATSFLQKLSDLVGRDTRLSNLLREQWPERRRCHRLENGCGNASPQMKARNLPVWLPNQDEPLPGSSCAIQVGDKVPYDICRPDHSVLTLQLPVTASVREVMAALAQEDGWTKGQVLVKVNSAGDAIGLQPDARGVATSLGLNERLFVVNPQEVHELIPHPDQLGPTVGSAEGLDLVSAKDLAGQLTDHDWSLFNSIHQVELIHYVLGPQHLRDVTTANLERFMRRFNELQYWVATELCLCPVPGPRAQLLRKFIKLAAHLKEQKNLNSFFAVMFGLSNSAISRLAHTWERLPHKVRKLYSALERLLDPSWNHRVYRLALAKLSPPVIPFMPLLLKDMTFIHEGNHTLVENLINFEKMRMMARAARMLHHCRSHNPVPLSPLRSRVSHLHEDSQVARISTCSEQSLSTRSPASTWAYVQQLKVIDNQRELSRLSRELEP
# Rap guanine nucleotide exchange factor 4 (Homo sapiens), sequence (Q8WZA2 whole entry, looked up): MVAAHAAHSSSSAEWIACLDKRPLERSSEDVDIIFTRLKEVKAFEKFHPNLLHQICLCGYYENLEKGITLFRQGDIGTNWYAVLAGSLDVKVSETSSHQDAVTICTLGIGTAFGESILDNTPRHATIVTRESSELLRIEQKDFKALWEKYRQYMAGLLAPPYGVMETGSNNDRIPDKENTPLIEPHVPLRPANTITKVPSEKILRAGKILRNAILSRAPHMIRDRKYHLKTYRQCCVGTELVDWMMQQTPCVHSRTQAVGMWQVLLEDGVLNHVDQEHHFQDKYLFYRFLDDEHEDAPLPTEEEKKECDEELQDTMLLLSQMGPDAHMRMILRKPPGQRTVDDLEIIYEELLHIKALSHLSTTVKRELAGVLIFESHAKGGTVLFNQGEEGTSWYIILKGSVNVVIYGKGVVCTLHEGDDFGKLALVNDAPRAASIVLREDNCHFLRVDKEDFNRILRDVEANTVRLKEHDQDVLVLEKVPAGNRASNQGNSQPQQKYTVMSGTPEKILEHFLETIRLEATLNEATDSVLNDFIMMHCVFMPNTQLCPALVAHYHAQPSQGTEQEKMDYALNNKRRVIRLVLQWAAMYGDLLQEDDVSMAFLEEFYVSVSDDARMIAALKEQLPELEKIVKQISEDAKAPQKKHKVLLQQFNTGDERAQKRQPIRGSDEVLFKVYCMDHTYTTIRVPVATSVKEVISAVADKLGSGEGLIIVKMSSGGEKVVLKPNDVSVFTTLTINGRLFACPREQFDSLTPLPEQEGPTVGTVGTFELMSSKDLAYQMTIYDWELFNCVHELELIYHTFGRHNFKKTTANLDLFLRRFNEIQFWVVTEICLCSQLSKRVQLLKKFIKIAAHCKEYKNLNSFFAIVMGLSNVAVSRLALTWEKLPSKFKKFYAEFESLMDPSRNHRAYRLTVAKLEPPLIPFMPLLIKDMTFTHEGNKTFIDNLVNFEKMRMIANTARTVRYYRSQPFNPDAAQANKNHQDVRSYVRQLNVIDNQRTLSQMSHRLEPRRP
smiles,measurement,setting,value
C=CCN(C(=O)Cn1ncc2c1-c1cc(C)ccc1OC2)c1ccccc1,Potency,[1],inactive
same,Potency,[2],inactive
same,Potency,[3],inactive
O=S(=O)(c1cc(C(F)(F)F)ccc1Cl)N1CCN(c2ncnc3ccccc23)CC1,Potency,[1],inactive
same,Potency,[2],inactive
same,Potency,[3],inactive
COc1ccc2c(c1)Cc1sc(NC(=O)c3ccccc3Br)nc1-2,Potency,[1],inactive
same,outcome,[4],inactive [at 12.7 µM]
same,Potency,[5],inactive
N/C(CSc1nc(-c2ccccc2)c(-c2ccccc2)o1)=N\O,Potency,[1],inactive
same,Potency,[4],16.9 µM (active)
same,Potency,[5],inactive
Cc1cc[n+](-c2[nH]c(=O)sc2/C=N/N=C(\[O-])c2ccccc2)cc1,Potency,[1],inactive
same,Potency,[4],inactive
O=C1NNC(c2ccccc2)=N/C1=C\c1ccccc1Cl,Potency,[1],inactive
same,Potency,[4],inactive
same,Potency,[5],inactive
CCOc1ccccc1C(=O)N1CCc2cc(OC)c(OC)cc2C1COc1ccc(OC)cc1 (centres undefined),Potency,[1],inactive
same,Potency,[4],inactive
same,Potency,[5],inactive
Cc1nc2ccccc2c2oc(C(=O)Nc3ccc4c(c3)OCCO4)cc12,Potency,[1],inactive
same,Potency,[4],inactive
same,Potency,[5],inactive
O=c1c2ccccc2c(C=Nc2ccc(O)cc2)c(O)n1-c1nccs1,Potency,[1],inactive
same,Potency,[4],inactive
O=C(Cn1c(=O)c2ccccc2n(CC(=O)Nc2ccc(Cl)cc2)c1=O)NCCc1ccccc1,Potency,[1],inactive
same,Potency,[4],inactive
same,Potency,[5],inactive
CC(=O)Nc1ccc(Nc2nnc(-c3ccc(O)cc3)c3ccccc23)cc1,Potency,[1],inactive
same,Potency,[4],inactive
same,Potency,[5],inactive
COc1ccccc1CN(C)C(=O)C(c1ccccc1)c1ccccc1,Potency,[1],inactive
same,Potency,[4],inactive
same,Potency,[5],inactive
N#C/C(=C\c1ccc(-c2ccccc2C(=O)O)o1)c1nc2ccccc2[nH]1,Potency,[1],inactive
same,outcome,[4],inactive [at 12.7 µM]
same,Potency,[5],inactive
Cc1cc(C)c2c(CN3CCCC3)cc(=O)oc2c1,Potency,[1],inactive
same,Potency,[4],inactive
same,Potency,[5],inactive
O=C(Nc1ccc(-c2cn3ccccc3n2)cc1)c1cccs1,Potency,[1],inactive
same,Potency,[4],inactive
same,Potency,[5],inactive
CCn1c(SCC(=O)c2ccc(O)c(O)c2)nnc1-c1ccccc1OC,Potency,[1],inactive
same,Potency,[4],9.53 µM (active)
same,Potency,[5],inactive
CC1=CC(C)(C)N2C(=O)C(=Nc3ccc(O)cc3)c3cccc1c32,Potency,[1],inactive
same,Potency,[4],inactive
same,Potency,[5],inactive
COc1ccc(Cl)cc1NC(=O)COC(=O)c1cc(NS(=O)(=O)c2cccs2)ccc1O,Potency,[1],inactive
same,Potency,[4],inactive
same,Potency,[5],inactive
Cc1ccc(C)c(CN2C(=O)C(O)(c3c[nH]c4ccccc34)c3ccccc32)c1 (centres undefined),Potency,[1],inactive
same,outcome,[4],inactive [at 12.7 µM]
Clc1ccc(OCCn2c(-c3ccco3)nc3ccccc32)cc1,Potency,[1],inactive
same,Potency,[4],inactive
same,Potency,[5],inactive
COc1ccc(Cl)cc1C1CC(=O)Nc2cc3c(cc21)OCCO3 (centres undefined),Potency,[1],inactive
same,Potency,[4],inactive
same,Potency,[5],inactive
Cc1ccc(-c2nc3ccc(C)cn3c2Cc2cccc(F)c2)cc1,Potency,[1],inactive
same,Potency,[4],inactive
same,Potency,[5],inactive
Cc1ccc(C)c(Oc2nc3c(c(=O)n(C)c(=O)n3C)n2Cc2ccccc2)c1,Potency,[1],inactive
same,Potency,[4],inactive
same,Potency,[5],inactive
Cc1csc2nc(-c3cccc(NC(=O)c4cccc(F)c4)c3)cn12,Potency,[1],inactive
same,Potency,[4],inactive
same,Potency,[5],inactive
Cc1ccc2c(c1)N(Cc1cccc(Cl)c1)C(=O)c1cccnc1O2,Potency,[1],inactive
same,Potency,[4],47.8 µM (active)
same,Potency,[5],inactive
COc1ccc(-c2ccc(C(=O)NC(C)C)c3occc23)c(C)c1,Potency,[1],inactive
same,Potency,[4],inactive
same,Potency,[5],inactive
Cc1ccc(C2CC2/C(=N/O)c2ccc(F)cc2)cc1 (centres undefined),Potency,[1],inactive
same,Potency,[4],37.9 µM (active)
C#Cc1ccc([C@H]2C=C(C(=O)NCc3ccccc3)O[C@@H](OCC)[C@@H]2CCCO)cc1,Potency,[1],inactive
same,Potency,[4],37.9 µM (active)
same,Potency,[5],inactive
Cc1ccccc1C1(O)c2ccccc2-c2ccccc21,Potency,[1],inactive
same,Potency,[4],inactive
same,Potency,[5],inactive
COc1ccc(CNc2ncnc3onc(-c4ccc(F)cc4)c23)cc1,Potency,[1],inactive
same,Potency,[4],inactive
same,Potency,[5],inactive
Cc1nn(-c2ccccc2)c2nc(N)c(C#N)c(-c3ccc(O)c(O)c3)c12,Potency,[1],inactive
same,Potency,[4],inactive
same,Potency,[5],inactive
COC(=O)c1ccc(OCC2c3cc(OC)c(OC)cc3CCN2C(=O)c2ccc(OC)cc2)cc1 (centres undefined),Potency,[1],inactive
same,Potency,[4],inactive
same,Potency,[5],inactive
CCOC(=O)Nc1cc2c(c(N)n1)N=C(c1ccccc1)CN2,Potency,[1],inactive
same,Potency,[4],inactive
same,Potency,[5],inactive
CCOc1cc2c(cc1/C=C/c1noc(C)c1[N+](=O)[O-])OC(C)C2 (centres undefined),Potency,[1],inactive
same,Potency,[4],inactive
same,"activity change, negative = inhibition",[5],-13.8% [at 30.8 µM]
O=C1CN(C(=O)c2c(F)cccc2Cl)C(c2ccc(F)cc2)c2cc(Br)ccc2N1 (centres undefined),Potency,[1],inactive
same,Potency,[4],inactive
O=C(c1ccccc1Cc1ccccc1)N1CCN(S(=O)(=O)c2ccccc2Br)CC1,Potency,[1],inactive
same,Potency,[4],inactive
same,Potency,[5],inactive
O=c1[nH]c(Nc2ccc(F)cc2)cc2ccccc12,Potency,[1],inactive
same,Potency,[4],inactive
same,Potency,[5],inactive
Cc1ccc2c(c1)-c1c(cnn1CC(=O)N1CCN(c3cccc(C(F)(F)F)c3)CC1)CO2,Potency,[1],inactive
same,outcome,[4],inactive [at 12.7 µM]
same,Potency,[5],inactive
O=C(Nc1cccc(S(=O)(=O)NCc2ccco2)c1)c1cc(-c2ccccc2)nc2ccccc12,Potency,[1],inactive
same,Potency,[4],inactive
COc1ccc(C(=O)NCCn2cc(SCc3cccc(F)c3)c3ccccc32)cc1OC,Potency,[1],inactive
same,Potency,[4],inactive
same,Potency,[5],inactive
